Records with an inconclusive call do not appear. Calls of active or inactive are those of the source. The call rests on the fitted dose curve; in most records, active means well fitted curve in the direction sought with a large enough effect; inconclusive means small, poorly fitted or top-dose-only effect, or another doubt; inactive means no such curve, though single readings can be large; an effect the other way counts as inactive or inconclusive.
Key:
[1] = Primary redox qHTS assay for identification of artifact compounds. (AID 1845223)
Outline: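 Redox-cycling detection via DTT (250 uM final) oxidation coupled to Amplex Red (25 uM)/HRP (250 mU/mL) in HBSS. 15 min preincubation plus 30 min after DTT, room temperature. Ex/Em 525/598 nm; 4-parameter Hill fit against DMSO and 10 uM DA3003.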

[2] = Quantitative High-Throughput drug screen in 47 multiple myeloma cell lines against the NCATS MIPE library collection: FR4_PLB cell viability assay (AID 1918924; further: potency means the concentration at half of the fitted maximal effect; nearly all actives have a fitted effect of over 35% in size)
Outline: (§1)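 We plated 500 myeloma cells per well, pinned in MIPE 4.0 compounds, and incubated for 48 hours at 37C. ATP was then quantified with CellTiter-Glo, with DMSO and media-only wells defining 100% and 0%.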

[3] = Quantitative High-Throughput drug screen in 47 multiple myeloma cell lines against the NCATS MIPE library collection: Delta47_JCRB cell viability assay (AID 1918925; further: potency means the concentration at half of the fitted maximal effect; nearly all actives have a fitted effect of over 45% in size)
Outline: (§2)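 Primary qHTS used for cherry-picking: cells at 500/well, library compounds for 48 h (37C, 5% CO2), luminescent ATP assay.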

[4] = Quantitative High-Throughput drug screen in 47 multiple myeloma cell lines against the NCATS MIPE library collection: EJM_DSMZ cell viability assay (AID 1918926; further: potency means the concentration at half of the fitted maximal effect; nearly all actives have a fitted effect of over 30% in size)
Outline: as §2

[5] = Quantitative High-Throughput drug screen in 47 multiple myeloma cell lines against the NCATS MIPE library collection: AMO1_DSMZ cell viability assay (AID 1918927; further: potency means the concentration at half of the fitted maximal effect; nearly all actives have a fitted effect of over 30% in size)
Outline: as §2

[6] = Quantitative High-Throughput drug screen in 47 multiple myeloma cell lines against the NCATS MIPE library collection: ARP1_JJKsccF8 cell viability assay (AID 1918928; further: potency means the concentration at half of the fitted maximal effect; nearly all actives have a fitted effect of over 40% in size)
Outline: (§3)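 Cell viability inhibition in this qHTS is measured via ATP content (CellTiter-Glo) after 48 h drug exposure at 37 °C. Wells hold 500 cells; DMSO-treated wells define 100% and medium-only wells 0%.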

[7] = Quantitative High-Throughput drug screen in 47 multiple myeloma cell lines against the NCATS MIPE library collection: ARD_JJKsccE7 cell viability assay (AID 1918929; further: potency means the concentration at half of the fitted maximal effect)
Outline: as §2

[8] = Quantitative High-Throughput drug screen in 47 multiple myeloma cell lines against the NCATS MIPE library collection: Karpas620_DSMZ cell viability assay (AID 1918959); further: potency means the concentration at half of the fitted maximal effect; nearly all actives have a fitted effect of over 30% in size
Outline: as §1

[9] = Quantitative High-Throughput drug screen in 47 multiple myeloma cell lines against the NCATS MIPE library collection: KMM1_JCRB cell viability assay (AID 1918960); further: potency means the concentration at half of the fitted maximal effect; nearly all actives have a fitted effect of over 30% in size
Outline: as §3

[10] = Quantitative High-Throughput drug screen in 47 multiple myeloma cell lines against the NCATS MIPE library collection: Karpas417_ECACC cell viability assay (AID 1918961); conditions: Karpas417 myeloma viability, CellTiter-Glo ATP luminescence, 48 h; viability (% of DMSO): at 45.8 µM (top of the series); further: potency means the concentration at half of the fitted maximal effect
Outline: (§4)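 Viability readout: CellTiter-Glo luminescence following 5 min room-temperature incubation with reagent. Prior exposure: 48 h, 37C, humidified 5% CO2, 500 cells per well.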

[11] = Quantitative High-Throughput drug screen in 47 multiple myeloma cell lines against the NCATS MIPE library collection: KHM11_PLB cell viability assay (AID 1918962); further: potency means the concentration at half of the fitted maximal effect; nearly all actives have a fitted effect of over 35% in size
Outline: as §1

[12] = Quantitative High-Throughput drug screen in 47 multiple myeloma cell lines against the NCATS MIPE library collection: JIM3_ECACC cell viability assay (AID 1918963; further: potency means the concentration at half of the fitted maximal effect; nearly all actives have a fitted effect of over 35% in size)
Outline: as §1

[13] = Quantitative High-Throughput drug screen in 47 multiple myeloma cell lines against the NCATS MIPE library collection: JIM1_ECACC cell viability assay (AID 1918964; further: potency means the concentration at half of the fitted maximal effect)
Outline: as §2

[14] = Quantitative High-Throughput drug screen in 47 multiple myeloma cell lines against the NCATS MIPE library collection: INA6_PLB cell viability assay (AID 1918965; further: potency means the concentration at half of the fitted maximal effect; nearly all actives have a fitted effect of over 55% in size)
Outline: as §4

[15] = Quantitative High-Throughput drug screen in 47 multiple myeloma cell lines against the NCATS MIPE library collection: JJN3_DSMZ cell viability assay (AID 1918966; further: potency means the concentration at half of the fitted maximal effect; nearly all actives have a fitted effect of over 50% in size)
Outline: as §2

[16] = Quantitative High-Throughput drug screen in 47 multiple myeloma cell lines against the NCATS MIPE library collection: H1112_PLB cell viability assay (AID 1918967)
Outline: as §2

[17] = Quantitative High-Throughput drug screen in 47 multiple myeloma cell lines against the NCATS MIPE library collection: Karpas25_ECACC cell viability assay (AID 1918968; further: potency means the concentration at half of the fitted maximal effect; nearly all actives have a fitted effect of over 35% in size)
Outline: as §2

[18] = Quantitative High-Throughput drug screen in 47 multiple myeloma cell lines against the NCATS MIPE library collection: KMS27_JCRB cell viability assay (AID 1918970)
Outline: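 ATP-based viability (CellTiter-Glo luminescence) is measured in cells treated 48 h with approved and investigational drugs at 37 °C. Controls are DMSO-only wells for full viability and media-only wells for none.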

[19] = Quantitative High-Throughput drug screen in 47 multiple myeloma cell lines against the NCATS MIPE library collection: KMS12BM_JCRB cell viability assay (AID 1918971)
Outline: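 CellTiter-Glo luminescence (ATP) after 48 h compound exposure, 37C/5% CO2; 500 cells/well; MIPE 4.0 approved/investigational drugs pinned in; DMSO = 100%, media only = 0% viability.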

[20] = Quantitative High-Throughput drug screen in 47 multiple myeloma cell lines against the NCATS MIPE library collection: KMS12PE_JCRB cell viability assay (AID 1918972)
Outline: as §4

Measured: Potency

OCCCNc1cc(-c2ccnc(Nc3cccc(Cl)c3)n2)ccn1
inactive: [1]
active: [2] 118 nM | [3] 26.4 nM | [4] 118 nM | [5] 74.3 nM | [6] 105 nM | [7] 74.3 nM | [8] 66.2 nM | [9] 52.6 nM | [10] 46.9 nM | [11] 18.7 nM | [12] 52.6 nM | [13] 52.6 nM | [14] 26.4 nM | [15] 93.5 nM | [16] 59 nM | [17] 41.8 nM | [18] 41.8 nM | [19] 132 nM | [20] 93.5 nM

CC(C)c1cnn2c(NCc3ccccc3)cc(N[C@@H](CO)[C@H](O)CO)nc12
active: [2] 264 nM | [3] 166 nM | [4] 235 nM | [5] 118 nM | [6] 264 nM | [7] 148 nM | [8] 296 nM | [9] 166 nM | [10] 83.3 nM | [12] 235 nM | [13] 132 nM | [14] 166 nM | [15] 132 nM | [16] 296 nM | [17] 235 nM | [18] 209 nM | [19] 332 nM | [20] 372 nM
inactive: [1]

CN(C)Cc1c(C(=O)NCCOc2ccc(C(=O)NO)cc2)oc2ccccc12
inactive: [1]
active: [2] 526 nM | [3] 1050 nM | [4] 1870 nM | [5] 526 nM | [6] 526 nM | [7] 590 nM | [8] 743 nM | [9] 469 nM | [10] 372 nM | [11] 1870 nM | [12] 2960 nM | [13] 418 nM | [14] 187 nM | [16] 1870 nM | [17] 662 nM | [18] 264 nM | [19] 469 nM | [20] 418 nM

CCc1cc2c(cc1N1CCC(N3CCOCC3)CC1)C(C)(C)c1[nH]c3cc(C#N)ccc3c1C2=O
inactive: [1]

Cc1ccc(NC(=O)C2(c3ccc4c(c3)OC(F)(F)O4)CC2)nc1-c1cccc(C(=O)O)c1
inactive: [1]
active: [2] 46.9 nM | [3] 52.6 nM | [4] 83.3 nM | [5] 52.6 nM | [6] 26.4 nM | [7] 46.9 nM | [8] 166 nM | [9] 59 nM | [10] 46.9 nM | [11] 66.2 nM | [12] 118 nM | [13] 41.8 nM | [14] 29.6 nM | [15] 148 nM | [16] 118 nM | [17] 33.2 nM | [18] 46.9 nM | [19] 29.6 nM | [20] 41.8 nM

Cn1c2ccccc2c2c3c(c4c5ccccc5n(CCC#N)c4c21)CNC3=O
active: [2] 4690 nM | [3] 1480 nM | [4] 2960 nM | [5] 935 nM | [6] 7430 nM | [7] 2350 nM | [8] 2350 nM | [9] 935 nM | [10] 148 nM | [11] 833 nM | [12] 6620 nM | [13] 526 nM | [14] 83.3 nM | [15] 3320 nM | [16] 2090 nM | [17] 1870 nM | [19] 16600 nM | [20] 2350 nM
inactive: [1]

CS(=O)(=O)N1CCN(Cc2cc3nc(-c4cccc5[nH]ncc45)nc(N4CCOCC4)c3s2)CC1
inactive: [1]

CNc1nccc(-c2cccnc2Oc2cc(C(=O)Nc3cccc(C(F)(F)F)c3)ccc2C)n1
active: [2] 16600 nM | [3] 16600 nM | [4] 16600 nM | [5] 9350 nM | [6] 23500 nM | [7] 9350 nM | [8] 5900 nM | [11] 1050 nM | [12] 18700 nM | [13] 8330 nM | [14] 4180 nM | [15] 18700 nM | [16] 14800 nM | [17] 8330 nM | [18] 7430 nM | [20] 10500 nM
inactive: [1]

Nc1ncnc2c1c(-c1cnc3[nH]ccc3c1)nn2C1CCCC1
inactive: [1]
active: [2] 662 nM | [3] 235 nM | [4] 6620 nM | [5] 662 nM | [6] 743 nM | [7] 1320 nM | [8] 662 nM | [9] 66.2 nM | [12] 4690 nM | [13] 526 nM | [14] 209 nM | [15] 2350 nM | [16] 6620 nM | [17] 209 nM | [18] 209 nM | [19] 743 nM | [20] 935 nM
